One may read the viability as the share of living cells, or the viability signal relative to a control. The term inhibition denotes the relative decrease from the control value, in per cent. One may read the AC50 as the concentration at which the activity in the assay is half-maximal. The term IC50 denotes the concentration that gives 50% inhibition.

The values that follow come from PubChem BioAssay.

Test [1] is described as follows: compounds altering circadian rhythm period length – cell-based, LOPAC library, luminescence reporter (AID 2774).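 Also: values are relative to mean of DMSO wells on each plate.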 Conditions: circadian reporter cells, at 7 µM, actives lie on both sides.
Test [2] in a line: P. berghei load reduction in hepatocytes – cell-based, HepG2, luciferase luminescence, HepG2 viability, primary screen (AID 624349; in the data active = parasite load remaining mostly below about 12%, no sharp cut-off; inactive = mostly above about 10%;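 also: 100% = mean of DMSO negative control wells on the same plate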). Conditions: P. berghei liver stage in HepG2, luciferase luminescence, concentration not given here; parasite load remaining: stronger effect = lower value; viability: measured here: HepG2 viability without parasites.
Test [3] relates to Hepatitis C virus NS3 helicase. Nature of the test: blockers of NS3h binding to ssDNA – biochemical, fluorescence polarization, LOPAC1280 library, primary screen (AID 687035; in the data active = inhibition above about 37%). The following applies: Purified HCV NS3 helicase, Cy5-dT15 ssDNA binding fluorescence polarization; stronger effect = higher value; concentration not given here. (Polarisation of emitted light reports the rotation of a fluorescent probe.)

Test [4] can be described thus: compounds altering Cy5-DNA-NS3h complex signal – biochemical, LOPAC1280, artefact control for HCV NS3 helicase inhibitor project (AID 687037). Conditions: Cy5-DNA-NS3h complex fluorescence interference counterscreen. On the technique in general: The purpose of a counterscreen is to sort out artefacts and off-target activity.
Test [5] is described as follows: viability loss in pontine glioma line – cell-based, SU-DIPG-XVII, MIPE5.0, CellTiter-Glo, qHTS, dose response (AID 1347060; cut-off not given, nearly all actives have AC50 up to about 26 µM;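 as to AC50: cells exposed to compound for 48 hours before viability readout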). Conditions: CellTiter-Glo ATP luminescence. For orientation: ATP-based viability assays read luminescence as a measure of living cells.
Test [6] can be described thus: viability loss in pontine glioma line – cell-based, JHH-DIPG-1, MIPE4.0, CellTiter-Glo, qHTS, dose response (AID 1347062; cut-off not given, nearly all actives have AC50 up to about 27 µM;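 as to AC50: cells exposed to compound for two days before readout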). The following applies: JHH-DIPG-1 viability, CellTiter-Glo ATP luminescence.
A short description of test [7]: viability loss in pontine glioma line – cell-based, SU-DIPG-IV, MIPE4.0, CellTiter-Glo, qHTS, dose response (AID 1347063; cut-off not given, nearly all actives have AC50 up to about 30 µM;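 also: compound exposure lasted 48 hours before the viability readout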). The following applies: CellTiter-Glo ATP luminescence.
Test [8] can be described thus: growth inhibition of DIPG cells – cell-based, MIPE4.0 library, CellTiter-Glo luminescence, qHTS (AID 1347066; cut-off not given, nearly all actives have AC50 up to about 30 µM;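 also: cells exposed to compound for 48 hours before readout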). The following applies: SU-DIPG-VI viability, CellTiter-Glo ATP luminescence.
The nature of test [9]: JHH-DIPG-1 glioma cell viability, MIPE5.0 library, CellTiter-Glo luminescence, qHTS (AID 1347067; cut-off not given, nearly all actives have AC50 up to about 26 µM;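 also: cells exposed to compound for 48 hours before readout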). The following applies: JHH-DIPG-1 glioma viability, CellTiter-Glo ATP luminescence.
Test [10] is described as follows: growth inhibition of DIPG cells – cell-based, MIPE5.0 library, qHTS (AID 1347068; cut-off not given, nearly all actives have IC50 up to about 30 µM;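 as to IC50: cells exposed to compound for 48 hours before viability readout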). The following applies: SU-DIPG-XXV viability.
Test [11] in a line: blockers of cellular phospholipid synthesis – cell-based, LOPAC library, screen 4, primary screen (AID 1347384). The following applies: animal cells, phospholipid biosynthesis inhibition screen; at 10 µM.
Test [12] is described as follows: GFP-Q80 aggregate reduction, neuronal-like cells, cell-based, NGF-treated PC12, GFPQ80 (AID 1614).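 Also: lower means fewer inclusions and 0 means no inclusions at all.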 The following applies: PC12 NGF-treated GFP-polyQ80 inclusion reduction.
Test [13] is described as follows: viability loss in pontine glioma line – cell-based, SU-DIPG-XIII, MIPE4.0, CellTiter-Glo, qHTS, dose response (AID 1347061; cut-off not given, nearly all actives have AC50 up to about 37 µM;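 also: cells exposed to compound for 48 hours before readout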). Conditions: CellTiter-Glo ATP luminescence.

Structures are written as SMILES. Where “and” joins values, the source holds several entries; their conditions need not be identical. Equal entries are not always repeated. Results filed as inconclusive are left out. Calls of active or inactive are those of the source. Unless noted, no rule for the calls is given here.

As for `CC[C@H]1CN2CCc3cc(OC)c(OC)cc3[C@@H]2C[C@@H]1C[C@H]1NCCc2cc(OC)c(OC)cc21`, the period change in test [1] was 0 h (inactive). Also, the parasite load remaining in test [2] is -66.8% (active). Besides, the viability in test [2] came to 76.3%. In addition, the inhibition in [3] is 2% (inactive). The fluorescence ratio (interference) in [4] is 1 (inactive). The AC50 in test [5] was 0.263 µM (active); in [6] it was 1.32 µM (active); in test [7] it was 0.526 µM (active); in [8], 20.9 µM (active); in test [9], 833 nM (active). Also, in test [10], the 50% inhibitory concentration (IC50) was 742 nM (active). The compound was called inactive in test [11].

In the case of `CC1=C(CC(=O)O)c2cc(F)ccc2/C1=C\c1ccc(S(C)=O)cc1` (stereo unspecified), the inclusion score in [12] was determined as 2. Moreover, in [1], the period change was 0.265 h (inactive). Moreover, the inhibition in test [3] was 1% (inactive). In test [4], the fluorescence ratio (interference) is 1 (inactive). Also, the compound was called inactive in test [5], in test [8], in test [9], in test [10] and in [11]. Also, the AC50 in test [13] is 20.9 µM (active).

As for `CCC(C)(C)C(=O)O[C@H]1C[C@@H](C)C=C2C=C[C@H](C)[C@H](CC[C@@H]3C[C@@H](O)CC(=O)O3)[C@H]21`, the call in test [13] and in [10] was inactive. For the same compound, in [7], the concentration at half-maximal activity (AC50) was 18.7 µM (active).

On to `CCN(CC)CCCC(C)Nc1ccnc2cc(Cl)ccc12` (stereo unspecified), for which, in test [12], the inclusion score was found to be 2. The period change in test [1] was 0.02 h (inactive). Also, the inhibition in [3] was -3% (inactive). Besides, in test [4], the fluorescence ratio (interference) is 1 (inactive). Besides, in test [13], the AC50 was 0.00833 µM (active). For the same compound, the call in test [9], in [10] and in test [11] was inactive.

For the compound `CN(C)CCCN1c2ccccc2CCc2ccc(Cl)cc21`, the period change in test [1] is -0.12 h (inactive). Further, the inhibition in test [3] was -4% (inactive). Further, the fluorescence ratio (interference) in [4] is 1 (inactive). The compound was called inactive in test [5], in [10] and in test [11]. In addition, the AC50 in test [13] is 0.662 µM (active); in [6], 9.35 µM (active); in test [7] it was 18.7 µM (active).

In test [12], `CC(=O)CC(c1ccccc1)c1c(O)c2ccccc2oc1=O` (stereo unspecified) yielded an inclusion score of 2. In addition, the parasite load remaining in test [2] was 43.1% (inactive) and 79.3% (inactive) and 42.7% (inactive). In test [2], the viability was 95.3% and 65.5% and 98.1%. Further, the compound was classed as inactive in test [5], in test [13], in [7], in test [8], in test [9] and in test [10].

As to `O=C(C1CCCCC1)N1CC(=O)N2CCc3ccccc3C2C1` (stereo unspecified), the inclusion score in [12] turned out to be 2. In addition, the period change in test [1] is 0.13 h (inactive). Besides, the inhibition in test [3] is -3% (inactive). The fluorescence ratio (interference) in test [4] is 1 (inactive). Also, in test [5], the concentration at half-maximal activity (AC50) was 26.3 µM (active). The result in test [13], in test [6], in [7], in test [8], in test [9] and in test [10] was inactive. Besides, the outcome in test [11] was inactive.

`CCc1cc(C(N)=S)ccn1` showed an inclusion score in test [12] of 2. Further, the compound was classed as inactive in test [5], in test [13], in test [6], in [7], in test [8] and in test [9]. The outcome in test [10] was inactive.

On to `O=C(O)c1cc(=O)c2c(OCC(O)COc3cccc4oc(C(=O)O)cc(=O)c34)cccc2o1`, for which the inclusion score in test [12] amounted to 1. For the same compound, the compound was called inactive in test [5], in test [13], in test [6], in test [7], in [8] and in [9]. For the same compound, the compound was classed as inactive in test [10].

As for `CCN(Cc1ccncc1)C(=O)C(CO)c1ccccc1` (stereo unspecified), the inclusion score in [12] amounted to 1. Besides, in test [1], the period change is 0.035 h (inactive). Further, in test [3], the inhibition is -6% (inactive). The fluorescence ratio (interference) in test [4] is 0.9 (inactive). In addition, the call in test [11] was inactive.

Take `CCCc1nc2c(C)cc(-c3nc4ccccc4n3C)cc2n1Cc1ccc(-c2ccccc2C(=O)O)cc1`: the compound was classed as inactive in test [5], in [13], in [6], in [7], in test [8] and in test [9]. Moreover, in test [10], the result was inactive.

Turning to `Oc1c(Cl)cc(Cl)c2cccnc12`, the parasite load remaining in [2] is -2.47% (inactive) and 0.685% (inactive). Further, the viability in [2] is 56.8% and 69.6%. In addition, the AC50 in test [5] is 16.6 µM (active); in test [13], 18.7 µM (active); in test [7] it was 26.4 µM (active); in [8], 18.7 µM (active); in test [9] it was 2950 nM (active).

Take `OC(Cn1cncn1)(Cn1cncn1)c1ccc(F)cc1F`: the inclusion score in test [12] is 2. Moreover, the compound was classed as inactive in [5], in test [13], in [6], in test [7], in [8] and in test [9]. Besides, the outcome in [10] was inactive.

Regarding `CC(C)C(=O)Nc1ccc([N+](=O)[O-])c(C(F)(F)F)c1`, in test [1], the period change was -0.165 h (inactive). For the same compound, the inhibition in test [3] is -1% (inactive). For the same compound, the fluorescence ratio (interference) in test [4] was 1 (inactive). The compound was classed as inactive in [5], in test [13], in test [8], in test [9], in [10] and in test [11]. Further, in [6], the half-maximal activity concentration (AC50) was 18.7 µM (active).

Take `CC(C[N+](C)(C)C)OC(N)=O` (stereo unspecified): in test [12], the inclusion score was determined as 2. The period change in test [1] was -0.04 h (inactive). The inhibition in [3] was -2% (inactive). Besides, in [4], the fluorescence ratio (interference) is 1 (inactive). Also, the compound was classed as inactive in [5], in test [13], in [6], in test [8], in test [9] and in test [10]. The result in test [11] was inactive.

Take `CC1=NS(=O)(=O)c2cc(Cl)ccc2N1`: the period change in test [1] was 0.13 h (inactive). Further, the inhibition in [3] is -1% (inactive). Further, in test [4], the fluorescence ratio (interference) was 1 (inactive). Besides, the call in test [11] was inactive.

`CC1=C(/C=C/C(C)=C/C=C/C(C)=C/C(=O)O)C(C)(C)CCC1`: in test [1], the period change was 0.355 h (inactive). For the same compound, in [3], the inhibition is -1% (inactive). The fluorescence ratio (interference) in test [4] is 0.9 (inactive). In addition, the compound was classed as inactive in [6], in [9], in test [10] and in test [11].

In [12], `NNC(=O)c1ccncc1` came in with an inclusion score of 2. Further, the compound was classed as inactive in [5], in test [13], in [6], in test [7], in test [8] and in test [9]. The compound was called inactive in test [10].
